Activity calls are given as the source filed them. No rule for the calls is given here.
Assay: antiviral activity against WNV-induced cytopathicity – cell-based, secondary screen, flavivirus guanylyltransferase probe project (AID 623865)
Settings: West Nile virus CPE inhibition assay; series mostly up to 50 µM

outcome, inactive:
O=C(O)CSc1cc(NS(=O)(=O)c2ccc(Cl)cc2)c2ccccc2c1O
COc1ccc(OC)c(S(=O)(=O)Nc2cc(SCC(=O)O)c(O)c3ccccc23)c1
O=S(=O)(Nc1cc(Cl)c(O)c2ccccc12)c1ccc(F)cc1
O=C(O)CSc1cc(NS(=O)(=O)c2ccc(Br)cc2)c2ccccc2c1O
Cc1ccc(S(=O)(=O)Nc2cc(SCC(=O)O)c(O)c3ccccc23)cc1
Cn1c(=O)c2[nH]c(-c3ccc(Cl)cc3)c(O)c2n(C)c1=O
O=C(O)CSc1cc(NS(=O)(=O)c2ccc(F)cc2)c2ccccc2c1O
Cc1ccc(S(=O)(=O)Nc2cc(Sc3nc(C)cc(C)n3)c(O)c3ccccc23)cc1
O=[N+]([O-])c1cccc(S(=O)(=O)Nc2cc(SCc3ccccc3)c(O)c3ccccc23)c1
O=S(=O)(Nc1cc(Sc2ncn[nH]2)c(O)c2ccccc12)c1ccc(F)cc1
O=C(O)CSc1cc(NS(=O)(=O)c2cccc3cccnc23)c2ccccc2c1O
Cn1c(=O)c2[nH]c(-c3ccccc3)c(O)c2n(C)c1=O
O=C(O)CSc1cc(NS(=O)(=O)c2cccc([N+](=O)[O-])c2)c2ccccc2c1O
O=[N+]([O-])c1cccc(S(=O)(=O)Nc2cc(Sc3nc4ccccc4s3)c(O)c3ccccc23)c1
Cc1cc(F)ccc1S(=O)(=O)Nc1cc(SCC(=O)O)c(O)c2ccccc12
O=S(=O)(Nc1cc(SCc2ccccc2)c(O)c2ccccc12)c1ccc(Cl)cc1
O=S(=O)(Nc1cc(Sc2ccccc2)c(O)c2ccccc12)c1ccc(F)cc1
Cc1cc(C)c(S(=O)(=O)Nc2cc(SCC(=O)O)c(O)c3ccccc23)c(C)c1
